# In PubChem BioAssay (NCI):
# Compounds without any hit were thinned out: in the full panel of roughly 83,000, 20% have a hit.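 Note: values are percent growth. 100 is the growth of untreated cells, values between 100 and 0 indicate rising inhibition; between -100 and 0 indicates cell death.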 Values without a mark were called inactive. The source made the active and inactive calls. The calls were made as follows: active = growth percent below 10; inactive = the rest.
# Test system: M14 melanoma
# Assay: NCI-60 one-dose screen, 48 h (100 = growth as untreated, 0 = no growth, -100 = all killed)
# Conditions: 10 µM unless noted
row,SMILES,growth
1,COC(=O)[C@@H]1CCCN1C(=O)[C@H]1CCCN1C(=O)[C@@H](Cc1c[nH]c2ccccc12)NC(=S)Nc1cc(C(F)(F)F)cc(C(F)(F)F)c1,39.8%
2,Cc1ccc(F)cc1NC(=O)c1cc(Cl)ccc1Nc1ccccc1,45.1%
3,CC1=C(C(=O)OCC2CCN(C(=O)OC(C)(C)C)CC2)[C@@H](c2cccc(C#N)c2)C2=C(CC(C)(C)CC2=O)N1,35.7%
4,CCCCCCc1cc2cc(-c3csc(/C=C/c4ccccc4)n3)c(=O)oc2cc1O,-58.3% (active)
5,COc1ccc(Br)c(/C=C2\SC(=Nc3ccc(O)cc3)NC2=O)c1,97.8%
6,COc1ccc(Cn2c(Br)c3c(c2Br)-c2nc(N)sc2CC3)cc1,13.9%
7,COC(=O)c1cc2c(n1Cc1ccccc1)-c1oncc1CCC2,57.5%
8,CCOC(=O)c1sc(-c2ccc(OS(=O)(=O)c3ccccc3[N+](=O)[O-])c(C=O)c2)nc1C,5.91% (active)
9,Clc1ncccc1Nc1ccc2nnc(-c3ccncc3)n2n1,98.6%
10,O=C1NC(=O)C(=Cc2cn(Cc3cn(Cc4ccc(Cl)cc4Cl)nn3)c3ccccc23)C(=O)N1,96.8%
11,CCCCCCn1c(=N)n(CC(O)COc2cccc(C)c2)c2ccccc21 (stereo not drawn),-75.2% (active)
12,O=C(Nc1ncc(Cc2cccc(C(F)(F)F)c2)s1)C1COc2ccccc2O1 (stereo not drawn),88.5%
13,CN1C(=O)N(C)C2C1NN=c1s/c(=C\c3ccc([N+](=O)[O-])cc3)c(=O)n12 (stereo not drawn),51.2%
